Measurements taken from PubChem BioAssay AID1159580 (chemical genetic matrix, 2015).
Several values for one entry are separate records, joined by “and”; a condition that tells them apart may be missing. Identical values can stand only once. About 2,000 (36%) of roughly 5,500 compounds were called active. Inconclusive results (about 18%) are left out. Rule as the data show it: active = normalized growth mostly below about 0.91 (no sharp cut-off); inconclusive = no clear call, values can overlap the other calls; inactive = mostly above about 0.92. The list shows a part of the results.

Assay: chemical genetic growth profiling, strain panel (AID 1159580);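 also: tested at 20 µM; growth read once vehicle control cultures reached saturation at 30 °C; 1 = growth at the plate median or of vehicle wells; lower values mean less growth of the strain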
Conditions: S. cerevisiae deletion strains, growth OD

Measured: normalized growth

CC1=C(CC(=O)O)c2cc(F)ccc2/C1=C\c1ccc(S(C)=O)cc1 (stereo unspecified)
inactive: locus YAL013W, strain DEP1, stronger effect = lower value 1 | locus YAL021C, strain ccr4, stronger effect = lower value 1.02 | locus YAL026C, strain drs2, stronger effect = lower value 1.02 | locus YAL030W, strain snc1, stronger effect = lower value 1.01 | locus YAL040C, strain CLN3, stronger effect = lower value 0.99 | locus YBL061C, strain skt5, stronger effect = lower value 1.02 | locus YBR009C, strain hhf1, stronger effect = lower value 1.01 | locus YBR021W, strain FUR4, stronger effect = lower value 1.03 | locus YBR023C, strain chs3, stronger effect = lower value 1.02 | locus YBR171W, strain sec66, stronger effect = lower value 1.02 | locus YBR229C, strain ROT2, stronger effect = lower value 1 | locus YBR231C, strain swc5, stronger effect = lower value 1.03 | locus YBR279W, strain paf1, stronger effect = lower value 1.01 | locus YCL011C, strain gbp2, stronger effect = lower value 1.03 | locus YCL016C, strain dcc1, stronger effect = lower value 1.01 | locus YCL029C, strain bik1, stronger effect = lower value 1.02 | locus YCL061C, strain MRC1 (second series), stronger effect = lower value 1.01 | locus YCL061C, strain MRC1, stronger effect = lower value 1.02 | locus YCL069W, strain vba3, stronger effect = lower value 1.02 | locus YCR088W, strain abp1, stronger effect = lower value 1.02 | locus YDL005C, strain med2, stronger effect = lower value 1.02 | locus YDL035C, strain GPR1, stronger effect = lower value 1.01 | locus YDL040C, strain nat1, stronger effect = lower value 1.01 | locus YDL074C, strain BRE1, stronger effect = lower value 0.981 | locus YDL101C, strain DUN1, stronger effect = lower value 1.01 | locus YDL134C, strain PPH21, stronger effect = lower value 0.999 | locus YDL185W, strain tfp1, stronger effect = lower value 1 | locus YDL192W, strain arf1, stronger effect = lower value 1.02 | locus YDR001C, strain nth1, stronger effect = lower value 1.02 | locus YDR069C, strain doa4, stronger effect = lower value 1.01 | locus YDR101C, strain arx1, stronger effect = lower value 1.06 | locus YDR137W, strain rgp1, stronger effect = lower value 1.02 | locus YDR150W, strain NUM1, stronger effect = lower value 0.996 | locus YDR159W, strain sac3, stronger effect = lower value 1.02 | locus YDR162C, strain NBP2, stronger effect = lower value 1.01 | locus YDR195W, strain ref2 1.04 | locus YDR297W, strain sur2, stronger effect = lower value 1.02 | locus YDR318W, strain mcm21, stronger effect = lower value 1.02 | locus YDR334W, strain swr1, stronger effect = lower value 1.02 | locus YDR335W, strain msn5, stronger effect = lower value 1.01 | locus YDR363W, strain ESC2, stronger effect = lower value 0.995 | locus YDR388W, stronger effect = lower value 1.03 | locus YDR392W, strain spt3, stronger effect = lower value 0.996 | locus YDR502C, strain sam2, stronger effect = lower value 1.02 | locus YEL003W, strain gim4, stronger effect = lower value 1.02 | locus YEL037C, strain rad23, stronger effect = lower value 1.02 | locus YEL061C, strain CIN8 (second series), stronger effect = lower value 1.03 | locus YEL061C, strain CIN8, stronger effect = lower value 1.01 | locus YER002W, strain NOP16, stronger effect = lower value 0.993 | locus YER015W, strain faa2, stronger effect = lower value 1.01 | locus YER016W, strain bim1, stronger effect = lower value 1 | locus YER110C, stronger effect = lower value 1.03 | locus YER111C, strain swi4, stronger effect = lower value 1.03 | locus YER155C, strain BEM2 (second series), stronger effect = lower value 1.03 | locus YER155C, strain BEM2, stronger effect = lower value 1.01 | locus YER167W, strain BCK2, stronger effect = lower value 1.01 | locus YFR010W, strain ubp6, stronger effect = lower value 1.02 | locus YGL078C, strain dbp3, stronger effect = lower value 1.02 | locus YGL086W, strain mad1, stronger effect = lower value 1.01 | locus YGL167C, strain pmr1, stronger effect = lower value 1.03 | locus YGL173C, strain kem1, stronger effect = lower value 1.02 | locus YGL227W, strain vid30, stronger effect = lower value 1.03 | locus YGL240W, strain doc1, stronger effect = lower value 1.01 | locus YGL248W, strain PDE1, stronger effect = lower value 0.999 | locus YGL253W, strain hxk2, stronger effect = lower value 1.02 | locus YGR078C, strain PAC10, stronger effect = lower value 1.01 and 0.998 | locus YGR135W, strain pre9, stronger effect = lower value 1 | locus YGR229C, strain SMI1, stronger effect = lower value 0.977 | locus YGR252W, strain gcn5, stronger effect = lower value 0.982 | locus YHR013C, strain ard1, stronger effect = lower value 1.03 | locus YHR027C, strain rpn1, stronger effect = lower value 1.02 | locus YHR030C, strain SLT2, stronger effect = lower value 1.01 and 0.982 | locus YHR079C, strain IRE1 (second series), stronger effect = lower value 1.03 | locus YHR079C, strain IRE1, stronger effect = lower value 0.988 | locus YHR094C, strain hxt1, stronger effect = lower value 1.02 | locus YHR129C, strain ARP1, stronger effect = lower value 0.996 | locus YHR142W, strain chs7, stronger effect = lower value 1.02 | locus YHR200W, strain rpn10, stronger effect = lower value 1.03 | locus YIL066C, strain RNR3, stronger effect = lower value 1 | locus YIL073C, strain SPO22, stronger effect = lower value 1.04 | locus YIL125W, strain kgd1, stronger effect = lower value 1.02 | locus YIR030C, strain dcg1, stronger effect = lower value 1.02 | locus YJL092W, strain hpr5, stronger effect = lower value 1.02 | locus YJL095W, strain BCK1 (second series), stronger effect = lower value 1.02 | locus YJL095W, strain BCK1, stronger effect = lower value 0.992 and 0.97 | locus YJL115W, strain asf1, stronger effect = lower value 1.03 | locus YJL129C, strain trk1, stronger effect = lower value 1.03 | locus YJL134W, strain LCB3, stronger effect = lower value 1.01 | locus YJL154C, strain vps35, stronger effect = lower value 1.02 | locus YJL164C, strain tpk1, stronger effect = lower value 1.01 | locus YJL166W, strain qcr8, stronger effect = lower value 1.01 | locus YJL168C, strain set2, stronger effect = lower value 1.02 | locus YJL187C, strain SWE1 (second series), stronger effect = lower value 1.01 | locus YJL187C, strain SWE1, stronger effect = lower value 1.02 | locus YJR043C, strain POL32, stronger effect = lower value 1 | locus YJR066W, strain TOR1, stronger effect = lower value 0.924
